Settings in all cases: modulator concentration 10 µM
The subject of test [1] is RAW-Dual (murine macrophage reporter line). Nature of the test: NF-kB reporter (SEAP) activity fold change vs agonist alone; higher = enhanced NF-kB activity. An outline of the steps: (§1)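 In 384-well plates holding 50 000 RAW-Dual murine macrophage reporter cells per well, compound at 10 μM final was pre-incubated for 1 hour at 37 °C, after which a PRR agonist was added overnight. Supernatant SEAP read with QUANTI-Blue at 620 nm absorbance reported NF-κB, and Lucia luciferase read with QUANTI-Luc luminescence reported IRF. Fold change values come from dividing each reporter signal by the mean of agonist-only control wells on the same plate, averaged over replicate plates with propagated errors.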

Test [2] has the same test system. Nature of the test: IRF reporter (Lucia luciferase) activity fold change vs agonist alone; higher = enhanced IRF activity. An outline of the steps:
as §1

Test [3] shares this test system. Briefly: viability score (confluency relative to resting cells, overnight) (fraction); higher = more viable, active = viable (0.7 or more). Summed up: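 Compound was added at a final 10 μM to RAW-Dual macrophages in 384-well plates and left overnight. Confluency was imaged with IncuCyte, and two masks were generated in IncuCyte software over all imaged wells. Each viability score is confluency relative to resting cells, and a compound met the cutoff only when both masks were above 70% of resting cells.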

Where [4] appears, read: agonist: CpG ODN 1826 0.5 ug/mL.

± gives the standard deviation.

As for `Cc1ccc(C2(c3ccc(C)cc3)CC2C(=O)Nc2ccccc2)cc1` (stereo not drawn), the NF-kB reporter in test [1] (setting [4]) amounted to 0.728 ± 0.079; in test [1] (agonist: LPS 0.1 ug/mL), 0.905 ± 0.12; in test [1] (agonist: MPLA […]) it was 1.51 ± 0.071. The IRF reporter came out at 0.541 ± 0.031 in test [2] (agonist: 3'3'-cGAMP 10 ug/mL), 0.835 ± 0.12 in test [2] (agonist: LPS 0.1 ug/mL) and 0.654 ± 0.12 in test [2] (agonist: MPLA […]). Further, in test [3], the viability score is 0.992 (active).

For `Fc1ccccc1C=NNc1nc(-c2ccccc2)cc(-c2ccccc2)n1`, the NF-kB reporter in test [1] (setting [4]) was 1.03 ± 0.25; in test [1] (agonist: LPS 0.1 ug/mL) it was 1.19 ± 0.094; in test [1] (agonist: MPLA […]), 1.05 ± 0.17. Moreover, the IRF reporter in test [2] (agonist: 3'3'-cGAMP 10 ug/mL) came out at 1.01 ± 0.028; in test [2] (agonist: LPS 0.1 ug/mL), 1.14 ± 0.15; in test [2] (agonist: MPLA […]), 1.51 ± 0.37. In test [3], the viability score is 1 (active).

As for `CC(C)c1ccc2oc3nc(N)c(C(=O)O)cc3c(=O)c2c1`, the NF-kB reporter is 1.2 ± 0.16 in test [1] (setting [4]), 1.23 ± 0.15 in test [1] (agonist: LPS 0.1 ug/mL) and 0.91 ± 0.052 in test [1] (agonist: MPLA […]). Further, the results for the IRF reporter in test [2] (agonist: 3'3'-cGAMP 10 ug/mL), in test [2] (agonist: LPS 0.1 ug/mL) and in test [2] (agonist: MPLA […]) were 0.858 ± 0.026, 1.28 ± 0.32 and 1.16 ± 0.18, respectively. In test [3], the viability score was 0.993 (active).

In the case of `CS(=O)(=O)Nc1cccc(F)c1`, the results for the NF-kB reporter in test [1] (setting [4]), in test [1] (agonist: LPS 0.1 ug/mL) and in test [1] (agonist: MPLA […]) were 1.12 ± 0.088, 1.08 ± 0.074 and 1.03 ± 0.061, respectively. Further, the IRF reporter in test [2] (agonist: 3'3'-cGAMP 10 ug/mL) stood at 1 ± 0.17; in test [2] (agonist: LPS 0.1 ug/mL), 1.07 ± 0.14; in test [2] (agonist: MPLA […]), 1.07 ± 0.22. Moreover, the viability score in test [3] is 1 (active).

Consider `Cl.Cl.Fc1ccc(C(c2ccc(F)cc2)N2CCN(C/C=C/c3ccccc3)CC2)cc1`, for which the NF-kB reporter came out at 1.06 ± 0.087 in test [1] (setting [4]), 0.97 ± 0.1 in test [1] (agonist: LPS 0.1 ug/mL) and 1.42 ± 0.3 in test [1] (agonist: MPLA […]). The IRF reporter was 1.06 ± 0.068 in test [2] (agonist: 3'3'-cGAMP 10 ug/mL), 1.11 ± 0.082 in test [2] (agonist: LPS 0.1 ug/mL) and 1.26 ± 0.14 in test [2] (agonist: MPLA […]). Also, the viability score in test [3] was 0.999 (active).

`Cc1cc(CCC(=O)N(C)C2CN(c3ccc4nnc(C)n4n3)C2)ccc1F`: the NF-kB reporter worked out at 1.11 ± 0.058 in test [1] (setting [4]), 1.1 ± 0.091 in test [1] (agonist: LPS 0.1 ug/mL) and 0.918 ± 0.046 in test [1] (agonist: MPLA […]). Besides, the IRF reporter in test [2] (agonist: 3'3'-cGAMP 10 ug/mL) worked out at 1.19 ± 0.073; in test [2] (agonist: LPS 0.1 ug/mL), 1.12 ± 0.095; in test [2] (agonist: MPLA […]) it was 1.11 ± 0.16. In test [3], the viability score was 0.979 (active).

As for `Cc1ccc(C2=NN3C(=N)C(=Cc4c[nH]c5ccccc45)C(=O)N=C3S2)cc1`, the NF-kB reporter is 0.997 ± 0.079 in test [1] (setting [4]), 1.03 ± 0.065 in test [1] (agonist: LPS 0.1 ug/mL) and 0.932 ± 0.058 in test [1] (agonist: MPLA […]). In addition, the IRF reporter in test [2] (agonist: 3'3'-cGAMP 10 ug/mL) amounted to 0.974 ± 0.024; in test [2] (agonist: LPS 0.1 ug/mL), 1.38 ± 0.2; in test [2] (agonist: MPLA […]), 1.12 ± 0.21. In addition, the viability score in test [3] was 1.01 (active).

In the case of `CC(=O)O.NCc1ccc(S(N)(=O)=O)cc1`, the figures for the NF-kB reporter in test [1] (setting [4]), in test [1] (agonist: LPS 0.1 ug/mL) and in test [1] (agonist: MPLA […]) were 1 ± 0.1, 1.01 ± 0.052 and 0.992 ± 0.058, respectively. The IRF reporter in test [2] (agonist: 3'3'-cGAMP 10 ug/mL) was determined as 0.914 ± 0.065; in test [2] (agonist: LPS 0.1 ug/mL) it was 0.96 ± 0.12; in test [2] (agonist: MPLA […]) it was 1.02 ± 0.092. In addition, the viability score in test [3] is 1.01 (active).

`NCCCC(=O)O`: the results for the NF-kB reporter in test [1] (setting [4]), in test [1] (agonist: LPS 0.1 ug/mL) and in test [1] (agonist: MPLA […]) were 1.18 ± 0.28, 0.974 ± 0.1 and 1.01 ± 0.083, respectively. For the same molecule, the IRF reporter in test [2] (agonist: 3'3'-cGAMP 10 ug/mL) was determined as 0.981 ± 0.04; in test [2] (agonist: LPS 0.1 ug/mL), 1.3 ± 0.19; in test [2] (agonist: MPLA […]), 1.3 ± 0.14. Moreover, the viability score in test [3] is 0.995 (active).

On to `CC(=O)Oc1cccc2c1C(=O)c1c(OC(C)=O)cc(C(=O)O)cc1C2=O`, for which the NF-kB reporter worked out at 1.14 ± 0.088 in test [1] (setting [4]), 1.04 ± 0.077 in test [1] (agonist: LPS 0.1 ug/mL) and 1.01 ± 0.049 in test [1] (agonist: MPLA […]). Also, the IRF reporter in test [2] (agonist: 3'3'-cGAMP 10 ug/mL) worked out at 0.971 ± 0.068; in test [2] (agonist: LPS 0.1 ug/mL) it was 0.954 ± 0.033; in test [2] (agonist: MPLA […]), 0.939 ± 0.12. Further, the viability score in test [3] is 1 (active).

In the case of `OCCCNCC(O)Cn1c2ccc(Br)cc2c2cc(Br)ccc21` (stereo not drawn), the NF-kB reporter was found to be 0.661 ± 0.043 in test [1] (setting [4]), 0.653 ± 0.057 in test [1] (agonist: LPS 0.1 ug/mL) and 1.75 ± 0.049 in test [1] (agonist: MPLA […]). Moreover, the IRF reporter came to 0.626 ± 0.046 in test [2] (agonist: 3'3'-cGAMP 10 ug/mL), 1.19 ± 0.073 in test [2] (agonist: LPS 0.1 ug/mL) and 1.91 ± 0.18 in test [2] (agonist: MPLA […]). The viability score in test [3] is 0.108 (inactive).

For `Oc1ccc(N=Cc2ccccc2)cc1`, the NF-kB reporter came out at 1.38 ± 0.18 in test [1] (setting [4]), 1.2 ± 0.079 in test [1] (agonist: LPS 0.1 ug/mL) and 2.67 ± 0.18 in test [1] (agonist: MPLA […]). In addition, the IRF reporter was found to be 0.605 ± 0.037 in test [2] (agonist: 3'3'-cGAMP 10 ug/mL), 0.924 ± 0.082 in test [2] (agonist: LPS 0.1 ug/mL) and 1.58 ± 0.35 in test [2] (agonist: MPLA […]). For the same molecule, in test [3], the viability score was 0.988 (active).

Take `CC(=O)OC(OC(C)=O)c1ccc([N+](=O)[O-])s1`: the figures for the NF-kB reporter in test [1] (setting [4]), in test [1] (agonist: LPS 0.1 ug/mL) and in test [1] (agonist: MPLA […]) were 0.0633 ± 0.01, 0.0636 ± 0.0089 and 0.156 ± 0.012, respectively. Further, the IRF reporter came out at 0.0166 ± 0.0041 in test [2] (agonist: 3'3'-cGAMP 10 ug/mL), 0.0362 ± 0.0098 in test [2] (agonist: LPS 0.1 ug/mL) and 0.0457 ± 0.011 in test [2] (agonist: MPLA […]). The viability score in test [3] is 0.177 (inactive).

As for `CC1(C)CCCC2=C1CC1C(=O)NC(=O)C1C2` (stereo not drawn), the NF-kB reporter in test [1] (setting [4]) came out at 0.88 ± 0.079; in test [1] (agonist: LPS 0.1 ug/mL), 0.977 ± 0.076; in test [1] (agonist: MPLA […]), 0.948 ± 0.14. Further, the values for the IRF reporter in test [2] (agonist: 3'3'-cGAMP 10 ug/mL), in test [2] (agonist: LPS 0.1 ug/mL) and in test [2] (agonist: MPLA […]) were 0.953 ± 0.085, 1.16 ± 0.2 and 1.32 ± 0.33, respectively. For the same molecule, the viability score in test [3] was 1.03 (active).

The values above are taken from the supplement of paper PMC10646978.
